We go through three molecules from ChEMBL document CHEMBL1961873, “Compounds: GSK PKIS; Assays: Nanosyn kinase panel” (2012).

Test [1] has as its target 5'-AMP-activated protein kinase catalytic subunit alpha-2 (Homo sapiens) (UniProt P54646). To be noted: at 1 µM.
The target in test [2] is T1, NUAK family SNF1-like kinase 1 (Homo sapiens) (UniProt O60285).
T1 sequence (whole entry): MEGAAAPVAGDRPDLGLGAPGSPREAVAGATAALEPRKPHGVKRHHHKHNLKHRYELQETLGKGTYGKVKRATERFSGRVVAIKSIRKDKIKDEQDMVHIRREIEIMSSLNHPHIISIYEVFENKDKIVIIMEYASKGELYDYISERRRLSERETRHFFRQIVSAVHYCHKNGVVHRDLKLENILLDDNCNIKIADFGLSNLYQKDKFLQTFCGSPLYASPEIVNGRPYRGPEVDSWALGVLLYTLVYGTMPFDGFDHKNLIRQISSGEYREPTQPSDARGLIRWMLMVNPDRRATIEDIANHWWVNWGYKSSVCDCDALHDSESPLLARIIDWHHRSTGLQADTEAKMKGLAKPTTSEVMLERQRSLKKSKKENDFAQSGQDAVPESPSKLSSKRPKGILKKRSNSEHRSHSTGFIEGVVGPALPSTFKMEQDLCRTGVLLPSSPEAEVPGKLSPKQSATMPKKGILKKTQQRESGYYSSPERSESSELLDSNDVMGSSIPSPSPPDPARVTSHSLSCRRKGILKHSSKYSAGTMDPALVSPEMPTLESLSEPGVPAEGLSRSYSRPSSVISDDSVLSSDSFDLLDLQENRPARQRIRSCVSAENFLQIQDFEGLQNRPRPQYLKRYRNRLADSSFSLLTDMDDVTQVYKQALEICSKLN
To be noted: at 0.1 µM.

The target in test [3] is T1, NUAK family SNF1-like kinase 1 (Homo sapiens). As to conditions: at 1 µM.
The target of test [4] is T2, Serine/threonine-protein kinase BRSK1 (Homo sapiens) (UniProt Q8TDC3).
T2 sequence (whole entry): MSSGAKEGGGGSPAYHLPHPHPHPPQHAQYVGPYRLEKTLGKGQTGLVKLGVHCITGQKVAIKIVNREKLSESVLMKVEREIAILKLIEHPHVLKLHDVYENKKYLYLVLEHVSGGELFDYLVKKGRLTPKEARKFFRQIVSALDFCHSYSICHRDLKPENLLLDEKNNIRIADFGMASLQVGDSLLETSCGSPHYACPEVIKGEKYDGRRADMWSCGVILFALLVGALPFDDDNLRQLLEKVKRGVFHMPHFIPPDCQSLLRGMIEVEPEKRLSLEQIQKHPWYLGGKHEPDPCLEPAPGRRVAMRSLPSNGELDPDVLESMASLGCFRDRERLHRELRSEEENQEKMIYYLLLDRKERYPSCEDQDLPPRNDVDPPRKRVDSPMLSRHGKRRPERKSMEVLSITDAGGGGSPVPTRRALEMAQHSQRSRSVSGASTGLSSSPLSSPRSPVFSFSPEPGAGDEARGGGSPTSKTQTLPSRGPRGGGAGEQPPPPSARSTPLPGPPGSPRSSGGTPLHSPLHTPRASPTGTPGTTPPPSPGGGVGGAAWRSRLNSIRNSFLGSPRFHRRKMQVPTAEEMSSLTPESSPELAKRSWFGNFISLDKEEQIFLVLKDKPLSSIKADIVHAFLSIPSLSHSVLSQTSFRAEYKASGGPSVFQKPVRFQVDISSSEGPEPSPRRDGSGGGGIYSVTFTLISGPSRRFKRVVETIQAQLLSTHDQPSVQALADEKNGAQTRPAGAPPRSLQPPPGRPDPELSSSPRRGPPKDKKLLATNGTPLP
As to conditions: at 0.1 µM.

Test [5] deals with T2, Serine/threonine-protein kinase BRSK1 (Homo sapiens). As to conditions: at 1 µM.
The target of test [6] is T3, Serine/threonine-protein kinase BRSK2 (Homo sapiens) (UniProt Q8IWQ3).
T3 sequence (whole entry): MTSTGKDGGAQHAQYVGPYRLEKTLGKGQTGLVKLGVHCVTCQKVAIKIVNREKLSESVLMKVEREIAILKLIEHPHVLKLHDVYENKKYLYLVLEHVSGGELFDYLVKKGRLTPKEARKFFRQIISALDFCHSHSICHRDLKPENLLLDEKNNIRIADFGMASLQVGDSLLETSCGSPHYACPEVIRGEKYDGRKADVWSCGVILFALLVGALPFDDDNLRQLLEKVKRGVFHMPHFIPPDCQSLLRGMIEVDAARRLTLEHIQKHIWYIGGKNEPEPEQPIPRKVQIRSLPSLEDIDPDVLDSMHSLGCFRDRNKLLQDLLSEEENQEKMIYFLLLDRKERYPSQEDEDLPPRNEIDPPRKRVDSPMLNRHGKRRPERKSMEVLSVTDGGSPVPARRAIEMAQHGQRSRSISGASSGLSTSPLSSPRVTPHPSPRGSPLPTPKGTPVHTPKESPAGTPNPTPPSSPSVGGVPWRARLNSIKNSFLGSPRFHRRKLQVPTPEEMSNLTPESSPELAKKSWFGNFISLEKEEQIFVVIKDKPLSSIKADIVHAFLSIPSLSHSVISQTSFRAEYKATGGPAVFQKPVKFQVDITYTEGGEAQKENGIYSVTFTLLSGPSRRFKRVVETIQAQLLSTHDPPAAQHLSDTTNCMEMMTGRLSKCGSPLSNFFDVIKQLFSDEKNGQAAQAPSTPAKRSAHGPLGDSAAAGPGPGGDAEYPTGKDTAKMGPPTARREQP
As to conditions: at 0.1 µM.

Test [7] deals with T3, Serine/threonine-protein kinase BRSK2 (Homo sapiens). To be noted: at 1 µM.
The target of test [8] is Calcium/calmodulin-dependent protein kinase type 1D (Homo sapiens) (UniProt Q8IU85). To be noted: at 0.1 µM.
Chain of Calcium/calmodulin-dependent protein kinase type 1D (Homo sapiens) (Q8IU85 whole entry, looked up): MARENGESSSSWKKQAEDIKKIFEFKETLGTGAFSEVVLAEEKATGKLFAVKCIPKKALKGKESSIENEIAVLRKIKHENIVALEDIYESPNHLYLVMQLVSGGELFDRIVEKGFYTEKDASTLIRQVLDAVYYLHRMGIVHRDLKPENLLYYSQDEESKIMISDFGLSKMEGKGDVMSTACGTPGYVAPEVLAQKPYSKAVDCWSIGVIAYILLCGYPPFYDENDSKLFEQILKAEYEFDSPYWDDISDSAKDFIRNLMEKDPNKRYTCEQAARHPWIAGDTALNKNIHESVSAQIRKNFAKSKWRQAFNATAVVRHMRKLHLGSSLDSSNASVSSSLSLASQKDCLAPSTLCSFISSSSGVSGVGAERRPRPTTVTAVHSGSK
For test [9] the target is unchanged. To be noted: at 1 µM.
Test [10] concerns the target Calcium/calmodulin-dependent protein kinase type II subunit alpha (Homo sapiens) (UniProt Q9UQM7). To be noted: at 0.1 µM.
Test [11] has the same target. To be noted: at 1 µM.
Test [12] has as its target Calcium/calmodulin-dependent protein kinase type II subunit delta (Homo sapiens) (UniProt Q13557). As to conditions: at 0.1 µM.
For test [13] the target is unchanged. As to conditions: at 1 µM.
Test [14] concerns the target T4, Calcium/calmodulin-dependent protein kinase type IV (Homo sapiens) (UniProt Q16566).
T4 sequence (whole entry): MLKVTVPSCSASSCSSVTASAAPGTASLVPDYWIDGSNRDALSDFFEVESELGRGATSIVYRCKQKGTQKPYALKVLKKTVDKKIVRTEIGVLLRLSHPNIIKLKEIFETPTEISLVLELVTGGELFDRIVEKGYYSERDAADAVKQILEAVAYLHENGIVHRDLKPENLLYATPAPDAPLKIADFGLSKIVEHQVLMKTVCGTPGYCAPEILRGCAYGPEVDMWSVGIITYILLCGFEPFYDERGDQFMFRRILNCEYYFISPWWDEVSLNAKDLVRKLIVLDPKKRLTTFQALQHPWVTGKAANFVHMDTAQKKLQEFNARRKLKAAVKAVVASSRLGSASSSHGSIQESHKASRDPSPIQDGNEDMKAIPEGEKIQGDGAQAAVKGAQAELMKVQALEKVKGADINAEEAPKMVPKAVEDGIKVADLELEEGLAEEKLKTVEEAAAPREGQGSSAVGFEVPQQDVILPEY
To be noted: at 0.1 µM.

Test [15] concerns the target T4, Calcium/calmodulin-dependent protein kinase type IV (Homo sapiens). To be noted: at 1 µM.
Test [16] has as its target T5, Serine/threonine-protein kinase Chk1 (Homo sapiens) (UniProt O14757).
T5 sequence (whole entry): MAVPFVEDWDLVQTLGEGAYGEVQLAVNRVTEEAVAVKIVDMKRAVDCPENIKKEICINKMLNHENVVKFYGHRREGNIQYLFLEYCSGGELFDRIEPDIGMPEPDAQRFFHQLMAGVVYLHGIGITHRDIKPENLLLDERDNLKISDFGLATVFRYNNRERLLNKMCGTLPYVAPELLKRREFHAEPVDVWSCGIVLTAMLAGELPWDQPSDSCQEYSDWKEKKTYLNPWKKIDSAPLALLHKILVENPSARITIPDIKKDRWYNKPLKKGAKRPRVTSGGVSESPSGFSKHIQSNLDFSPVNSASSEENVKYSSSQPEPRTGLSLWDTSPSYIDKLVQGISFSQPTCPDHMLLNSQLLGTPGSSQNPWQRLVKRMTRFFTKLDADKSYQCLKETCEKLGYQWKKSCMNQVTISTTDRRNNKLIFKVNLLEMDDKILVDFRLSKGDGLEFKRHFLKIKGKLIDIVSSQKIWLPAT
To be noted: at 0.1 µM.

Test [17] concerns the target T5, Serine/threonine-protein kinase Chk1 (Homo sapiens). To be noted: at 1 µM.
The target in test [18] is Serine/threonine-protein kinase Chk2 (Homo sapiens) (UniProt O96017). To be noted: at 0.1 µM.
Chain of Serine/threonine-protein kinase Chk2 (Homo sapiens) (O96017 whole entry): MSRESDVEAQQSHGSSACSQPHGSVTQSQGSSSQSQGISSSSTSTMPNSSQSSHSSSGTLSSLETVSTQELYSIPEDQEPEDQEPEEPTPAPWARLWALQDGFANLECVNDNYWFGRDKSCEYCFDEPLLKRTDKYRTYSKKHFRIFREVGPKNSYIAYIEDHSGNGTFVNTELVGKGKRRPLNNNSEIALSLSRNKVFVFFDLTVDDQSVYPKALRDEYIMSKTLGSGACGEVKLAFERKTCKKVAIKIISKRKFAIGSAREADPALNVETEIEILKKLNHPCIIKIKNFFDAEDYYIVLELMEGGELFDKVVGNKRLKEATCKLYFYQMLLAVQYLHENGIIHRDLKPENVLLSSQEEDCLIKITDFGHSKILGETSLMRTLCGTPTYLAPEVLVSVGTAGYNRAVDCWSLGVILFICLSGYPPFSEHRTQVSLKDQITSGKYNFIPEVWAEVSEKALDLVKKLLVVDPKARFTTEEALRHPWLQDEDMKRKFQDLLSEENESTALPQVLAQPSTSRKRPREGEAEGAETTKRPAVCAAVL
Test [19] shares this target. To be noted: at 1 µM.
For test [20], the target named is Death-associated protein kinase 1 (Homo sapiens) (UniProt P53355). As to conditions: at 0.1 µM.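 Further: reported figure is the mean inhibition of DAPK1.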
Chain of Death-associated protein kinase 1 (Homo sapiens) (P53355 whole entry, looked up): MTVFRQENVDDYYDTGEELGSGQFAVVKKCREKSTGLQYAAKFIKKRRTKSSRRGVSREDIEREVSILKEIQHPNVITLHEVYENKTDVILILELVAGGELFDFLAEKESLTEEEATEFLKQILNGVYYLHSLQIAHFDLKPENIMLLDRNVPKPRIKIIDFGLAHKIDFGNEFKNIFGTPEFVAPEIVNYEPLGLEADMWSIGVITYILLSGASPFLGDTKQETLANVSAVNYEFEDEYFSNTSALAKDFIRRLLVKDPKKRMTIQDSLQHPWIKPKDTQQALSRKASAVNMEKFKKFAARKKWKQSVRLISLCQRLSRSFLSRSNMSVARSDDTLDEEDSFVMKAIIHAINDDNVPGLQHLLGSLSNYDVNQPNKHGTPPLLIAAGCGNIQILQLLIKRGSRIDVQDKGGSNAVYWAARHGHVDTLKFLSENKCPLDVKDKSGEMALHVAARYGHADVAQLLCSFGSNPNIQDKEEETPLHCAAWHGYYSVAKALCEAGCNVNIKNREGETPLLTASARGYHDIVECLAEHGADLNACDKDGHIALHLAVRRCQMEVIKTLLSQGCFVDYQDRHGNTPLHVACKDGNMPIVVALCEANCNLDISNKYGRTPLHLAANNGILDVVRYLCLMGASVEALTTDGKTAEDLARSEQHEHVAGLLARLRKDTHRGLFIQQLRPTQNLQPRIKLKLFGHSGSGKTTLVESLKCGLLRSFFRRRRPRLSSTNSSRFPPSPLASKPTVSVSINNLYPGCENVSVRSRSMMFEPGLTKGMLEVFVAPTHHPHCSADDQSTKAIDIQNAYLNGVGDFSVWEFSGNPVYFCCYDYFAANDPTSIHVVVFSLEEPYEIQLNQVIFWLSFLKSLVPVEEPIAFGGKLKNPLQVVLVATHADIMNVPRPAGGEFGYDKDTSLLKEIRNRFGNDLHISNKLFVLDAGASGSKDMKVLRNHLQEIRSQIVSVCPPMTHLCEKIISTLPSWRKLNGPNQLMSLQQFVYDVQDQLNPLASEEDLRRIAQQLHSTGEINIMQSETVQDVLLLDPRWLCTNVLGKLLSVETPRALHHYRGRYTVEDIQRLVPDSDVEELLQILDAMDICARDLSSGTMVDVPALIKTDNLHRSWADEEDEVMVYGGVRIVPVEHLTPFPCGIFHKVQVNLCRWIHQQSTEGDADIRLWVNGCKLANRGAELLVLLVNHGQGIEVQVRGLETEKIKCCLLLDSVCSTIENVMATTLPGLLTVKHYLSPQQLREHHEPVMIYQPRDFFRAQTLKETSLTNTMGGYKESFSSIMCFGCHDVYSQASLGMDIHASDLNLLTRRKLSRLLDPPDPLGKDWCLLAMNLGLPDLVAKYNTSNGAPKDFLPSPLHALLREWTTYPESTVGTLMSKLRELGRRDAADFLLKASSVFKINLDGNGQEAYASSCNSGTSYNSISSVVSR

Chain of 5'-AMP-activated protein kinase catalytic subunit alpha-2 (Homo sapiens) (P54646 whole entry, looked up): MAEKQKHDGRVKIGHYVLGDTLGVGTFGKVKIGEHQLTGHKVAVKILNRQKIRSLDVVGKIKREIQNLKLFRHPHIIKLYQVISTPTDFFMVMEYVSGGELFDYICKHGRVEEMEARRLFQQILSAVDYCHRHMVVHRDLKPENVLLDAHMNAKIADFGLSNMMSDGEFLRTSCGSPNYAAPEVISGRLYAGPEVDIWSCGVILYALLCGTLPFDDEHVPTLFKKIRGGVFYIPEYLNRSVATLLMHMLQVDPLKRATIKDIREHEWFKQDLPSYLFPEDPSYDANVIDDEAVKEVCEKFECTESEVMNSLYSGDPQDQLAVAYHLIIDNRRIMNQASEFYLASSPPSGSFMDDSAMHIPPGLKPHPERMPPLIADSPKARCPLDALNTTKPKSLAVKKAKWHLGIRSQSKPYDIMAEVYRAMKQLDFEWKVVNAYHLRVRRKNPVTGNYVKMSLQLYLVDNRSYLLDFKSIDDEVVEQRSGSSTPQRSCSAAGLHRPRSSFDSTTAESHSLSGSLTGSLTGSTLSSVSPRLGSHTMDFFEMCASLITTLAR
Chain of Calcium/calmodulin-dependent protein kinase type II subunit delta (Homo sapiens) (Q13557 whole entry): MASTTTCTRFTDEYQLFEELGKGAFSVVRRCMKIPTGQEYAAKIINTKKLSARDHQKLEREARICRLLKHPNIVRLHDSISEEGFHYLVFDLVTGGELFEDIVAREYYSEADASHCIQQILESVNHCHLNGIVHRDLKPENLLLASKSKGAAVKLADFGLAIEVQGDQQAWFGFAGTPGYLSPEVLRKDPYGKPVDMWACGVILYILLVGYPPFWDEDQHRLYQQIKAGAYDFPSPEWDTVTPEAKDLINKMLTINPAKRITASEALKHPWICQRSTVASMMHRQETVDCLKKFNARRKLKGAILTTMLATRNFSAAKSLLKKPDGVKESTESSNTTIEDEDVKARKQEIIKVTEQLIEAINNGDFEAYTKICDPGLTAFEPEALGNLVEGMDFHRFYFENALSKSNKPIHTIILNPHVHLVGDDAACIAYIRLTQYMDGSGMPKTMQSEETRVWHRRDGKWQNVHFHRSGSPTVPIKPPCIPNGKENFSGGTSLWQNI
Chain of Calcium/calmodulin-dependent protein kinase type II subunit alpha (Homo sapiens) (Q9UQM7 whole entry): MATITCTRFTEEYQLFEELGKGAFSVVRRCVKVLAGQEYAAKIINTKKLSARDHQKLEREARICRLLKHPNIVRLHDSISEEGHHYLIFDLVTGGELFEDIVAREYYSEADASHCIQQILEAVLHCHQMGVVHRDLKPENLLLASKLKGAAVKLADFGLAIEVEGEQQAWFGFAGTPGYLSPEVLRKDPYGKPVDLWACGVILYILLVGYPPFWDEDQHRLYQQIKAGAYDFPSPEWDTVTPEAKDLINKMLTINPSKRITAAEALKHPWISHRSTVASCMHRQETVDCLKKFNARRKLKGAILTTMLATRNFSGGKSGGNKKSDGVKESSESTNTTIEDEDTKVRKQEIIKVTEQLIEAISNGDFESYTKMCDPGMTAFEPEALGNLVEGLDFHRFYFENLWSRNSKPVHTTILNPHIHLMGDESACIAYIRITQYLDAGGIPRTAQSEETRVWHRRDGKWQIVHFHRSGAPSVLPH

As to `NS(=O)(=O)c1cccc(-c2ccc3c(NC(=O)C4CC4)n[nH]c3c2)c1`, the inhibition in test [1] is -0.49%; in [2] it was 0.7%; in test [3], 1.95%; in test [4], 6.3%; in test [5] it was 41.3%; in test [6], 12.6%. Besides, the inhibition was 51.8% in test [7]; -0.5% in test [8]; -0.98% in [9]; -4.43% in test [10]; -3.57% in test [11]; -2.03% in test [12]. The inhibition in [13] is -1.61%; in test [14], -0.79%; in test [15], -1.58%; in test [16] it was 3.4%; in [17] it was 2.13%; in test [18], -2.9%. For the same molecule, the figures for the inhibition in [19] and in test [20] were -2.43% and 1.4%, respectively.

Turning to `COc1cc(C)c(NC(=O)CN(C)C)cc1Nc1nc(Nc2cccc(F)c2C(N)=O)c2cc[nH]c2n1`, the inhibition in test [1] was 4.27%; in test [2], -0.32%; in test [3] it was 4.12%; in [4], 1.09%; in [5] it was 0.73%; in test [6], 0.37%. Further, the inhibition in test [7] is -2.24%; in test [8], 2.17%; in [9], 16.7%; in test [10], 3.26%; in test [11], 8.59%; in [12], 4.57%. Besides, the inhibition in test [13] is 14.2%; in test [14], 9.62%; in test [15], 40%; in test [16] it was -4.03%; in test [17] it was -1.09%; in [18] it was 40.2%. The inhibition in test [19] came out at 76.2%; in test [20], 1.58%.

For `COc1ccc(COc2ccc(Cc3cnc(N)nc3N)cc2OC)cc1`, the inhibition in test [1] was determined as 2.37%; in [2] it was 3.64%; in test [3] it was 3.71%; in [4], 4.29%; in test [5], 3.19%; in [6], 2.82%. In addition, the inhibition is 2.49% in [7]; 3.83% in [8]; 5.51% in [9]; 3.64% in test [10]; 5.8% in [11]; 2.39% in [12]. Further, the inhibition in [13] was found to be 2.5%; in test [14], 1.77%; in [15], 3.54%; in test [16] it was 5.47%; in test [17], 7.23%; in [18], 5.87%. The results for the inhibition in test [19] and in test [20] were 4.77% and 8.9%, respectively.
